# Source: PubChem
# Shn3 inh set2 = reduces Shn3 3'UTR luciferase signal in osteoblasts | Clone20 osteoblast Shn3 3'UTR firefly luciferase, 24 h | inhibition, % at 12.5 µM | actives 0.52% (n = 360,000) | AID 588674;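 active = mean inhibition of at least 75% with every replicate also reaching 75%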;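 note: 0% = median of neutral control wells and 100% = pilot-screen positive control compound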
# MITF TRPM1 inh = MITF TRPM1 promoter inhibition in SK-MEL-5 cells | SK-MEL-5 TRPM1 promoter luciferase, 24 h | inhibition, % at 12.5 µM | actives 0.83% (n = 330,000) | AID 488899;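 active = mean inhibition across replicates of 60% or more, whatever share of single replicates reaches that level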
# HIF-2a block = inhibitors of HIF-2a | inhibition, % at 18.8 µM | 786-0 RCC cells HIF-2a reporter, luciferase luminescence, overnight | actives 0.72% (n = 360,000);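 active = inhibition of the luminescence signal of 40% or more relative to plate controls, in a single-dose primary screen at 18.75 µM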
# KKLEB tox = CF airway cell cytotoxicity counter-screen; KKLEB CF airway cells viability, ATPlite luminescence, overnight; stronger effect = lower value; cells stimulated with P. aeruginosa culture filtrate; AID 602141; activity change (cytotoxicity), % at 5 µM; actives 0.36% (n = 360,000);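 active = corrected activity change at or below -50% at 5 µM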
# Peg3 prom inh = Peg3 promoter activity inhibition | HeLa PEG-Prom luciferase reporter, luminescence, overnight | inhibition, % at 20 µM | actives 1.7% (n = 360,000) | AID 588405;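 active = inhibition of at least 50% at 20 µM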
# CF NFkB inh = blocks PAF-induced NF-kB reporter in cystic fibrosis cells | actives 0.86% (n = 360,000) | AID 588850 | KKLEB NF-kB-GFP reporter, GFP fluorescence overnight | inhibition, % at 5 µM;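 active = at least 50% inhibition at 5 µM, scaled per plate between neutral and stimulator controls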;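 note: PAF is a Pseudomonas aeruginosa culture filtrate used as stimulus; plate controls were PAF-stimulated DMSO wells for no effect and unstimulated DMSO wells for full effect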
# An asterisk follows results filed as active; / = not tested or not shown. An excerpt weighted towards active compounds, which were near 2.8% of everything screened.
SMILES,Shn3 inh set2,MITF TRPM1 inh,HIF-2a block,KKLEB tox,Peg3 prom inh,CF NFkB inh
COc1cc2c(c(OC)c1OC)-c1ccc(SC)c(=O)cc1C(NC(=O)c1ccccc1)CC2 (stereo not given),7.3,40.2,23.7,-7.5,-23.9,23.2
CN(C)S(=O)(=O)c1ccc(-c2csc(N/N=C/c3ccco3)n2)cc1,34.1,72.1*,-16.1,-3.0,61.2*,11.0
COc1ccccc1-c1cc(C(F)(F)F)nc(S(=O)(=O)CCCC(=O)Nc2cccnc2Cl)n1,90.7*,77.2*,34.1,-54.8*,110.6*,72.5*
CCn1c(-c2ccccc2)c(C(=O)CCl)c2ccccc21,14.7,73.3*,33.6,-101.9*,46.1,105.5*
Cc1cccc(NC(=O)CSCC(=O)N(CCC(C)C)c2c(N)n(Cc3ccccc3)c(=O)[nH]c2=O)c1,-11.8,11.3,11.5,19.0,10.5,-8.1
CCCC(O)(c1ccc(Br)cc1)C(CN1CCOCC1)c1ccc(Cl)cc1 (stereo not given),4.2,-3.1,7.1,-10.8,57.7*,17.9
Cc1ccc2nc3cc([N+](=O)[O-])cc([N+](=O)[O-])c3cc2c1,61.0,62.6*,-130.5,-39.4,75.1*,68.1*
CCN(Cc1ccccc1)C(=O)c1cc(-c2ccc(OC)c(OC)c2)nc2ccccc12,12.3,-2.1,10.6,-8.1,48.6,-35.3
CCN=C1NN=C(c2cc(C)n(Cc3ccco3)c2C)CS1,37.0,80.0*,67.5*,3.6,39.1,-9.7
Cc1cccc(CC(=O)NCCS(=O)(=O)N2CCN(c3ccccc3)CC2)c1,-11.5,/,-1.9,27.2,8.2,-8.5
C/C(=N\NC(=O)C1COc2ccccc2O1)c1ccccn1 (stereo not given),79.1,83.3*,-33.1,-10.1,51.1*,-4.2
CC[n+]1c(/C=C/N(C)c2ccccc2)n(-c2ccccc2)c2ccc(-c3nc4ccccc4s3)cc21,97.9*,90.5*,91.3*,-94.6*,112.2*,92.1*
CCC(C(=O)NCC1CCCO1)N(C(=O)c1snc(C(N)=O)c1N)c1ccc(Cl)cc1 (stereo not given),-14.7,19.1,18.1,-2.3,9.9,1.7
NC(=O)CSc1nc(-c2ccccc2)nc2ccccc12,10.0,-32.5,-2.5,-4.4,6.7,-41.3
Cc1ccc(-n2nc3c(N4CCC(C(=O)NCCc5ccco5)CC4)nnc(C)c3c2C)cc1,14.0,46.9,17.1,-10.9,30.0,3.5
CCOC(=O)N1CCc2c(sc(NC(=O)CN3CCN(C)CC3)c2C(=O)Nc2ccccc2)C1,-1.0,0.0,7.0,-8.8,0.3,-15.8
Cc1cc(C)n(C(C[N+](=O)[O-])c2ccc(Cl)cc2)n1 (stereo not given),1.9,31.9,22.6,4.7,99.5*,-5.6
O=C(Nc1ccccc1C(=O)Nc1nnc(C(F)(F)F)s1)c1ccccc1Cl,38.9,17.3,-4.5,-60.7*,47.6,56.2*
CCC(OC(=O)CN1C(=O)C(=O)c2ccccc21)C(=O)Nc1ccccc1OC (stereo not given),2.6,3.7,-1.1,4.5,-11.8,-7.0
Cc1nn(C)c(C)c1CN(C)C(=O)c1nn2c(c1Br)NC(c1cccs1)CC2C(F)(F)F (stereo not given),12.5,14.9,25.9,-2.0,23.9,9.9
CCOc1ccccc1Nc1nc(-c2sc(NC(=O)c3ccco3)nc2C)cs1,14.4,45.1,15.0,-9.7,60.3*,19.0
COc1ccccc1-c1cc(C(F)(F)F)nc(S(=O)(=O)CCCC(=O)Nc2cc(C)on2)n1,96.7*,95.8*,72.7*,-65.8*,105.6*,85.7*
O=C(NC1CCCC1)C(c1ccc(F)cc1)N(C(=O)c1csnn1)C1CC1 (stereo not given),-4.4,-14.1,10.1,-24.4,-8.2,0.6
COc1ccc(-c2cnc3c(NC=O)cc(-c4cc(OC)c(OC)c(OC)c4)cn23)cc1OC,22.5,/,-0.7,-24.7,64.8*,-9.0
COc1ccc(/C=C2\Sc3ccc(C(=O)NCCN4CCCCCC4)cc3N(C)C2=O)cc1,1.6,62.9*,3.7,4.1,35.8,9.9
SMILES,Shn3 inh set2,MITF TRPM1 inh,HIF-2a block,KKLEB tox,Peg3 prom inh,CF NFkB inh
NC(Cc1ccc(C(F)(F)F)cc1)c1csc(Nc2nncc3ccccc23)n1 (stereo not given),7.0,/,6.4,-33.2,93.9*,18.9
O=C(Nc1ccc(F)cc1)NC1(C(=O)NCc2ccco2)CCCCC1,-8.5,-12.2,13.7,-79.1*,3.7,-16.8
CC(NCc1cc(Br)ccc1OCC(N)=O)C12CC3CC(CC(C3)C1)C2 (stereo not given),2.6,9.6,-1.2,-11.7,4.8,7.3
O=C1C(C=Nc2ccccc2)=C(O)c2ccccc21,-99.0,-27.2,-237.7,-11.5,-191.6,-21.9
Cc1ccc(NC(=O)COC(=O)c2ccc(Cl)nc2)cc1S(=O)(=O)N1CCCCC1,-3.3,-1.6,17.1,-4.6,7.7,16.6
COc1ccc(-c2nc(NC(=O)c3ccc(OCC(=O)N4CCOCC4)c(OC)c3)sc2C)cc1,19.1,7.2,8.0,5.1,65.9*,-30.7
Cc1cc(C)c(/C=N/NC(=O)c2nnn(-c3nonc3N)c2CN2CCC(C)CC2)c(C)c1,3.5,1.5,-0.4,6.6,31.3,7.6
COc1ccc(-c2n[nH]c(C)c2-c2ccc(Cl)cc2)c(O)c1,8.4,7.2,27.3,-5.3,62.1*,-14.4
COc1ccccc1C(C)NCC(=O)NC(=O)NCc1ccco1 (stereo not given),4.0,-3.9,-0.3,-7.3,-10.2,26.3
CC(=O)c1cccc(Nc2nc3ccccc3n3cnnc23)c1,-53.2,-8.9,-46.0,0.4,-30.3,-59.9
OC[C@H]1O[C@@H](Oc2ccc(O)cc2)[C@H](O)[C@@H](O)[C@@H]1O,87.7*,13.8,-2.0,10.2,6.7,-6.0
COc1cc2c(-c3ccccc3O)nc3c(c(C)nn3-c3ccccc3)c2cc1OC,12.6,1.2,14.4,11.9,57.0*,-11.4
COCCN(Cc1ccccc1)C(=O)c1cc(-c2ccc(OC)c(OC)c2)nc2ccccc12,19.3,-0.8,5.0,-1.9,51.5*,5.1
COc1ccccc1CNc1nc(NCc2ccc(C(C)C)cc2)c2sccc2n1,87.5*,/,7.7,-15.2,95.3*,28.9
O=[N+]([O-])c1ccc(O)c(/C=N/Nc2ncnc3c2cnn3-c2ccccc2)c1,91.7*,11.9,-129.6,-16.7,33.5,34.0
O=C(c1ccnc(Cl)c1)N1CCCC(N2CCN(c3ccccc3F)CC2)C1 (stereo not given),-7.5,-1.6,12.4,-2.7,13.9,-0.5
